# Results taken from PubChem BioAssay (Tox21).
# Values joined by “and” are separate entries in the source; they are usually repeats but may differ in a detail not shown here. Equal entries are not always repeated. Records with an inconclusive call do not appear. Entries that show only a call come without a potency. A number with no mark means an inactive call. Active and inactive are the calls of the source. Unless noted, the call rests on the fitted dose curve; in most records, active means well fitted cell-killing curve with a large enough effect in the repeat runs; inconclusive means weak or mixed curves; inactive means no such curve, though single readings can be large or run the other way.
# Tested on: not listed separately
# Assay: qHTS assay to identify small molecule agonists of the peroxisome proliferator-activated receptor delta (PPARd) signaling pathway - cell viability counter screen (AID 743211); further: nearly all actives have a fitted effect of over 55% in size
# Details: PPARd-bla HEK293H viability, CellTiter-Glo luminescence, 17 h; series mostly up to 62.6 µM; activity change, negative = cytotoxicity: at the top concentration
# Procedure, shortened: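 In the same wells used for beta-lactamase reporter measurement, cytotoxicity is scored by CellTiter-Glo. HEK293H PPARd-bla cells receive compound for 17 h at 37C following a 5 h settling period.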
# Potency means the concentration at half of the fitted maximal effect.
Compound,Potency,"activity change, negative = cytotoxicity [%]"
CC1=CC(=O)CC(C)(C)C1,inactive,
Clc1cccc(Cl)c1NC1=NCCN1,,7.15
CC1(C)C(=O)N(Cl)C(=O)N1Cl,,0.544
CCCCCCCC(=O)O,inactive,
O=C1O[C@H]([C@H](O)CO)C(O)=C1O,inactive,
CS(=O)(=O)c1ccc(Cl)cc1,inactive,
OB(O)O,inactive,
CC(=O)OCc1ccc2c(c1)OCO2,inactive,
CCCCCCCCCCCCCC(=O)O,inactive,
CC1(C)[C@@H](O[C@H]2O[C@H](C(=O)O)[C@@H](O)[C@H](O)[C@H]2O[C@@H]2O[C@H](C(=O)O)[C@@H](O)[C@H](O)[C@H]2O)CC[C@]2(C)[C@H]3C(=O)C=C4[C@@H]5C[C@@](C)(C(=O)O)CC[C@]5(C)CC[C@@]4(C)[C@]3(C)CC[C@@H]12,inactive,
Cc1ccncc1,inactive,
O=Cc1ccc(CO)o1,inactive,
CC(=O)Nc1ccc(CC(=O)O)cc1,inactive,
COc1cc(NC(=O)CC(C)=O)c(OC)cc1Cl,inactive,
CC(COCC(C)OC(=O)c1ccccc1)OC(=O)c1ccccc1 (configuration not stated),inactive,
CC(C)c1ccc(C(C)C)cc1,inactive,
CCN(CC)CCNC(=O)c1ccc(N)cc1,inactive,
O=C(NCC1CCCCN1)c1cc(OCC(F)(F)F)ccc1OCC(F)(F)F (configuration not stated),inactive,
C[n+]1ccn(CCO)c1,inactive,

Compound,Potency,"activity change, negative = cytotoxicity [%]"
C=CC(=O)NCOCCCC,inactive,
O=[N+]([O-])c1cc(C(F)(F)F)ccc1Cl,inactive,
CCCCC(=O)O,inactive,
C1CCCNCC1,inactive,
COc1ccc2cc3[n+](cc2c1OC)CCc1cc2c(cc1-3)OCO2,,-15.7
Nc1nc(N)c2nc(-c3ccccc3)c(N)nc2n1,,-19.8
COc1ccc([C@@H]2CC(=O)c3c(O)cc(O[C@@H]4O[C@H](CO[C@@H]5O[C@@H](C)[C@H](O)[C@@H](O)[C@H]5O)[C@@H](O)[C@H](O)[C@H]4O)cc3O2)cc1OC,,-0.895
CCCN(CCC)C(=O)SCC,inactive,
CC/C(C)=N/O,,1.93
CC/C=C(\C(=O)N[C@@H]1C(=O)N2C(C(=O)OCOC(=O)C(C)(C)C)=C(COC(N)=O)CS[C@H]12)c1csc(N)n1,inactive,
COC(=O)CCCCC(=O)OC,inactive,
C[Si](C)(C)N[Si](C)(C)C,inactive,
COC(=O)/C=C\C(=O)OC,inactive,
O=C1C(N(CO)C(=O)NCO)N(CO)C(=O)N1CO (configuration not stated),inactive,
NC(N)=S,inactive,
c1cnc2c(c1)ccc1cccnc12,698 nM (active) and 1.95 µM (active) and 692 nM (active),
Nc1cccc(N)n1,inactive,
OCC(CO)(CO)CO,inactive,

# Biological target: Peroxisome proliferator-activated receptor delta (Homo sapiens) (UniProt Q03181)
# Assay: qHTS assay to identify small molecule agonists of the peroxisome proliferator-activated receptor delta (PPARd) signaling pathway (AID 743212; calls by dose curve;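 further: HEK293H cells with PPARd UAS beta-lactamase reporter GeneBLAzer system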)
# Details: HEK293H PPARd-UAS-bla, beta-lactamase FRET ratio, 17 h; series mostly up to 62.6 µM; activation: at the top concentration
# Procedure, shortened: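 Beta-lactamase reporter read by fluorescence (LiveBLAzer B/G FRET, 2 h, room temperature). Test agents, in DMSO, incubated at 37 C with PPARd-bla HEK293H cells.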
# Sequence of Peroxisome proliferator-activated receptor delta (Homo sapiens) (Q03181 whole entry, looked up): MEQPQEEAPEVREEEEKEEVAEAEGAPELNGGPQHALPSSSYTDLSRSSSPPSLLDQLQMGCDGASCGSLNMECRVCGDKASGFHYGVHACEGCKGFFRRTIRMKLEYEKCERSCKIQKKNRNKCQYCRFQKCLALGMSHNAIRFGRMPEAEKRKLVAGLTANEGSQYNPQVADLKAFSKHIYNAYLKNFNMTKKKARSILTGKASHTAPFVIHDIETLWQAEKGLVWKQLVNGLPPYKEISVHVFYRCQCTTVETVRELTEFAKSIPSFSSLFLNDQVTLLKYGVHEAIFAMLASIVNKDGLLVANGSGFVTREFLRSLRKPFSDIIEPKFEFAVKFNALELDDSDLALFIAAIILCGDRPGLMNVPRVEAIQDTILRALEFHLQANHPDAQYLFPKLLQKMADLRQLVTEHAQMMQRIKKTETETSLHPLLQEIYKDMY
Compound,Potency,activation
CC1=CC(=O)CC(C)(C)C1,inactive,
CS(=O)(=O)c1ccc(Cl)cc1,inactive,
OB(O)O,inactive,
COc1cc(NC(=O)CC(C)=O)c(OC)cc1Cl,inactive,
CC(COCC(C)OC(=O)c1ccccc1)OC(=O)c1ccccc1 (configuration not stated),inactive,
C=CC(=O)NCOCCCC,inactive,
C1CCCNCC1,inactive,
COc1ccc2cc3[n+](cc2c1OC)CCc1cc2c(cc1-3)OCO2,,0.404% [at 81.1 µM]
Nc1nc(N)c2nc(-c3ccccc3)c(N)nc2n1,24.5 µM (active) and 23.7 µM (active),
COC(=O)CCCCC(=O)OC,inactive,
COC(=O)/C=C\C(=O)OC,inactive,
Nc1cccc(N)n1,inactive,
OCC(CO)(CO)CO,inactive,
Oc1ccc(Cc2ccccc2O)cc1,inactive,

# Tested on: not listed separately
# Assay: qHTS assay to identify small molecule antagonists of the peroxisome proliferator-activated receptor delta (PPARd) signaling pathway - cell viability counter screen (AID 743213); further: nearly all actives have a fitted effect of over 50% in size
# Details: PPARd-bla HEK293H viability, CellTiter-Glo luminescence, 17 h; series mostly up to 62 µM; viability change, negative = cytotoxic: at the top concentration
# Procedure, shortened: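 HEK293H PPARd UAS-bla cells, 5 h pre-incubation, compound + L165041 300 nM final, 17 h 37 C; B/G FRET substrate 2 h RT; then CellTiter-Glo 30 min RT, luminescence.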
Compound,Potency,"viability change, negative = cytotoxic"
Clc1cccc(Cl)c1NC1=NCCN1,inactive,
CC1(C)C(=O)N(Cl)C(=O)N1Cl,inactive,
CCCCCCCC(=O)O,inactive,
O=C1O[C@H]([C@H](O)CO)C(O)=C1O,inactive,
OB(O)O,inactive,
CC(=O)OCc1ccc2c(c1)OCO2,,0.868%
CCCCCCCCCCCCCC(=O)O,,28.1%
CC1(C)[C@@H](O[C@H]2O[C@H](C(=O)O)[C@@H](O)[C@H](O)[C@H]2O[C@@H]2O[C@H](C(=O)O)[C@@H](O)[C@H](O)[C@H]2O)CC[C@]2(C)[C@H]3C(=O)C=C4[C@@H]5C[C@@](C)(C(=O)O)CC[C@]5(C)CC[C@@]4(C)[C@]3(C)CC[C@@H]12,,-10.8%
O=Cc1ccc(CO)o1,,-3.23%
CC(=O)Nc1ccc(CC(=O)O)cc1,inactive,
CC(C)c1ccc(C(C)C)cc1,inactive,
CCN(CC)CCNC(=O)c1ccc(N)cc1,inactive,
O=C(NCC1CCCCN1)c1cc(OCC(F)(F)F)ccc1OCC(F)(F)F (configuration not stated),,-26.4%
C[n+]1ccn(CCO)c1,,-7.97%
C=CC(=O)NCOCCCC,,8.25%
O=[N+]([O-])c1cc(C(F)(F)F)ccc1Cl,inactive,
CCCCC(=O)O,inactive,
COc1ccc2cc3[n+](cc2c1OC)CCc1cc2c(cc1-3)OCO2,,-20.2%
Nc1nc(N)c2nc(-c3ccccc3)c(N)nc2n1,inactive,
COc1ccc([C@@H]2CC(=O)c3c(O)cc(O[C@@H]4O[C@H](CO[C@@H]5O[C@@H](C)[C@H](O)[C@@H](O)[C@H]5O)[C@@H](O)[C@H](O)[C@H]4O)cc3O2)cc1OC,inactive,
CCCN(CCC)C(=O)SCC,inactive,
CC/C=C(\C(=O)N[C@@H]1C(=O)N2C(C(=O)OCOC(=O)C(C)(C)C)=C(COC(N)=O)CS[C@H]12)c1csc(N)n1,inactive,
COC(=O)CCCCC(=O)OC,inactive,
C[Si](C)(C)N[Si](C)(C)C,inactive,
c1cnc2c(c1)ccc1cccnc12,389 nM (active),
Oc1ccc(Cc2ccccc2O)cc1,,4.1% [at 80.4 µM]
